{"source": "the supplement of paper PMC8728848", "assay_in_all_cases": "glycan array binding signal (z-score within array); higher = stronger binding", "details_in_all_cases": "glycan notation: IUPAC condensed, linker removed", "key": {"GalNAc(b1-3)Gal": {"target": "GalNAc(b1-3)Gal", "method_in_brief": "(§1)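 The binding signal is a Z-score computed within each array and averaged over linkers. Arrays of the same protein sequence at different concentrations or buffers were also averaged together. Data originate from 3228 arrays in the Consortium for Functional Glycomics database, kept only where the protein sequence was available.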"}, "GalNAc6S(b1-4)GlcNAc": {"target": "GalNAc6S(b1-4)GlcNAc", "method_in_brief": "as §1"}, "Glc(b1-6)Glc": {"target": "Glc(b1-6)Glc", "method_in_brief": "as §1"}, "[1]": {"target": "GlcNAc(a1-4)Gal(b1-3)GlcNAc", "method_in_brief": "as §1"}, "[2]": {"target": "GlcNAc(b1-2)Man(a1-3)[GlcNAc(b1-2)Man(a1-6)]Man(b1-4)GlcNAc(b1-4)[Fuc(a1-6)]GlcNAc", "method_in_brief": "as §1"}, "[3]": {"target": "GlcNAc(b1-3)Gal(b1-4)GlcNAc(b1-2)[GlcNAc(b1-3)Gal(b1-4)GlcNAc(b1-6)]Man(a1-6)[GlcNAc(b1-3)Gal(b1-4)GlcNAc(b1-2)Man(a1-3)]Man(b1-4)GlcNAc(b1-4)GlcNAc", "method_in_brief": "as §1"}, "[4]": {"target": "GlcNAc(b1-3)Gal(b1-4)GlcNAc(b1-3)Gal(b1-4)GlcNAc(b1-2)Man(a1-3)[GlcNAc(b1-3)Gal(b1-4)GlcNAc(b1-3)Gal(b1-4)GlcNAc(b1-2)Man(a1-6)]Man(b1-4)GlcNAc(b1-4)GlcNAc", "method_in_brief": "as §1"}, "[5]": {"target": "GlcNAc(b1-3)Gal(b1-4)GlcNAc(b1-3)Gal(b1-4)GlcNAc(b1-3)Gal(b1-4)GlcNAc(b1-2)Man(a1-3)[GlcNAc(b1-3)Gal(b1-4)GlcNAc(b1-3)Gal(b1-4)GlcNAc(b1-3)Gal(b1-4)GlcNAc(b1-2)Man(a1-6)]Man(b1-4)GlcNAc(b1-4)[Fuc(a1-6)]GlcNAc", "method_in_brief": "as §1"}, "[6]": {"target": "GlcNAc(b1-3)Gal(b1-4)GlcNAc(b1-3)Gal(b1-4)GlcNAc(b1-3)Gal(b1-4)GlcNAc(b1-3)Gal(b1-4)GlcNAc(b1-2)Man(a1-3)[GlcNAc(b1-3)Gal(b1-4)GlcNAc(b1-3)Gal(b1-4)GlcNAc(b1-3)Gal(b1-4)GlcNAc(b1-3)Gal(b1-4)GlcNAc(b1-2)Man(a1-6)]Man(b1-4)GlcNAc(b1-4)[Fuc(a1-6)]GlcNAc", "method_in_brief": "as §1"}, "[7]": {"target": "GlcNAc(b1-3)[GlcNAc(b1-6)]Gal(b1-4)GlcNAc", "method_in_brief": "as §1"}, "GlcNAc(b1-6)GalNAc": {"target": "GlcNAc(b1-6)GalNAc", "method_in_brief": "as §1"}, "[8]": {"target": "GlcNAc6S(b1-3)Gal(b1-4)GlcNAc", "method_in_brief": "as §1"}, "[9]": {"target": "Man(a1-2)Man(a1-6)[Man(a1-3)]Man(a1-6)[Man(a1-2)Man(a1-2)Man(a1-3)]Man", "method_in_brief": "as §1"}, "Man(a1-3)[Man(a1-6)]Man": {"target": "Man(a1-3)[Man(a1-6)]Man", "method_in_brief": "as §1"}, "[10]": {"target": "Man(a1-3)[Man(a1-6)]Man(a1-6)[Man(a1-2)Man(a1-3)]Man(b1-4)GlcNAc(b1-4)GlcNAc", "method_in_brief": "as §1"}, "[11]": {"target": "Neu5Ac(a2-3)Gal(b1-3)GlcNAc(b1-2)Man(a1-3)[GlcNAc(b1-4)][Neu5Ac(a2-3)Gal(b1-3)GlcNAc(b1-2)Man(a1-6)]Man(b1-4)GlcNAc(b1-4)GlcNAc", "method_in_brief": "as §1"}, "[12]": {"target": "Neu5Ac(a2-3)Gal(b1-3)GlcNAc(b1-4)Gal(b1-4)Glc", "method_in_brief": "as §1"}, "[13]": {"target": "Neu5Ac(a2-3)Gal(b1-3)[Neu5Ac(a2-6)]GlcNAc(b1-3)[Fuc(a1-3)[Gal(b1-4)]GlcNAc(b1-6)]Gal(b1-4)Glc", "method_in_brief": "as §1"}, "[14]": {"target": "Neu5Ac(a2-3)Gal(b1-4)GlcNAc(b1-2)[Neu5Ac(a2-3)Gal(b1-4)GlcNAc(b1-6)]Man(a1-6)[Neu5Ac(a2-3)Gal(b1-4)GlcNAc(b1-2)Man(a1-3)]Man(b1-4)GlcNAc(b1-4)GlcNAc", "method_in_brief": "as §1"}, "[15]": {"target": "Neu5Ac(a2-3)Gal(b1-4)GlcNAc(b1-3)Gal(b1-4)GlcNAc(b1-2)Man(a1-3)[Neu5Ac(a2-3)Gal(b1-4)GlcNAc(b1-3)Gal(b1-4)GlcNAc(b1-2)Man(a1-6)]Man(b1-4)GlcNAc(b1-4)GlcNAc", "method_in_brief": "as §1"}, "[16]": {"target": "Neu5Ac(a2-3)Gal(b1-4)GlcNAc(b1-3)Gal(b1-4)GlcNAc(b1-3)Gal(b1-4)GlcNAc(b1-2)Man(a1-3)[Neu5Ac(a2-3)Gal(b1-4)GlcNAc(b1-3)Gal(b1-4)GlcNAc(b1-3)Gal(b1-4)GlcNAc(b1-2)Man(a1-6)]GalNAc", "method_in_brief": "as §1"}, "[17]": {"target": "Neu5Ac(a2-3)Gal(b1-4)GlcNAc(b1-3)Gal(b1-4)GlcNAc(b1-3)GalNAc", "method_in_brief": "as §1"}, "[18]": {"target": "Neu5Ac(a2-3)Gal6S(b1-4)[Fuc(a1-3)]GlcNAc", "method_in_brief": "as §1"}, "[19]": {"target": "Neu5Ac(a2-6)Gal(b1-4)GlcNAc(b1-2)Man(a1-3)[Gal(b1-4)GlcNAc(b1-2)Man(a1-6)]Man(b1-4)GlcNAc(b1-4)GlcNAc", "method_in_brief": "as §1"}, "[20]": {"target": "Neu5Ac(a2-6)Gal(b1-4)GlcNAc(b1-2)Man(a1-3)[GlcNAc(b1-2)Man(a1-6)]Man(b1-4)GlcNAc(b1-4)GlcNAc", "method_in_brief": "as §1"}, "[21]": {"target": "Neu5Ac(a2-6)Gal(b1-4)GlcNAc(b1-3)Gal(b1-4)GlcNAc(b1-3)Gal(b1-4)GlcNAc(b1-2)Man(a1-3)[Neu5Ac(a2-6)Gal(b1-4)GlcNAc(b1-3)Gal(b1-4)GlcNAc(b1-3)Gal(b1-4)GlcNAc(b1-2)Man(a1-6)]GalNAc", "method_in_brief": "as §1"}, "[22]": {"target": "Neu5Ac(a2-6)Gal(b1-4)GlcNAc(b1-6)[Gal(b1-3)GlcNAc(b1-3)]Gal(b1-4)Glc", "method_in_brief": "as §1"}, "Neu5Ac(a2-8)Neu5Ac": {"target": "Neu5Ac(a2-8)Neu5Ac", "method_in_brief": "as §1"}, "[23]": {"target": "Neu5Ac(a2-8)Neu5Ac(a2-3)[GalNAc(b1-4)]Gal(b1-4)Glc", "method_in_brief": "as §1"}}, "note": "The entries come from a sample that favours the strongest signals as a whole."}
{"binder": "FliC (Clostridium difficile) (protein) MRVNTNVSALIANNQMGRNVNGQSKSMEKLSSGVRIKRAADDAAGLAISEKMRAQIKGLDQAGRNVQDGISVVQTAEGSLEETGNILQRMRTLSLQSANEINNTEEREKIADELTQLKDEIERISSSTEFNGKKLLDGTSSTIRLQVGASYGTNVSGTSNNNNEIKIQLVNTASIMASAGITTASIGSMKAGGTTGTDAAKTMVSSLDAALKSLNSSRAKLGAQQNRLESTQNNLNNTLENVTAAESRIRDTDVASEMVNLSKMNILVQASQSMLAQANQQPQGVLQLLG", "values": [{"measurement": "glycan array binding signal (z-score)", "setting": "GalNAc(b1-3)Gal", "value": -0.175}, {"measurement": "glycan array binding signal (z-score)", "setting": "GalNAc6S(b1-4)GlcNAc", "value": 0.047}, {"measurement": "glycan array binding signal (z-score)", "setting": "Glc(b1-6)Glc", "value": 1.72}, {"measurement": "glycan array binding signal (z-score)", "setting": "[1]", "value": 0.947}, {"measurement": "glycan array binding signal (z-score)", "setting": "[2]", "value": 0.458}, {"measurement": "glycan array binding signal (z-score)", "setting": "[3]", "value": 3}, {"measurement": "glycan array binding signal (z-score)", "setting": "[4]", "value": 0.372}, {"measurement": "glycan array binding signal (z-score)", "setting": "[5]", "value": -0.149}, {"measurement": "glycan array binding signal (z-score)", "setting": "[6]", "value": -0.369}, {"measurement": "glycan array binding signal (z-score)", "setting": "[7]", "value": -0.057}, {"measurement": "glycan array binding signal (z-score)", "setting": "GlcNAc(b1-6)GalNAc", "value": -0.08}, {"measurement": "glycan array binding signal (z-score)", "setting": "[8]", "value": 0.071}, {"measurement": "glycan array binding signal (z-score)", "setting": "[9]", "value": 0.153}, {"measurement": "glycan array binding signal (z-score)", "setting": "Man(a1-3)[Man(a1-6)]Man", "value": -0.471}, {"measurement": "glycan array binding signal (z-score)", "setting": "[10]", "value": 3.18}, {"measurement": "glycan array binding signal (z-score)", "setting": "[11]", "value": 0.514}, {"measurement": "glycan array binding signal (z-score)", "setting": "[12]", "value": 0.17}, {"measurement": "glycan array binding signal (z-score)", "setting": "[13]", "value": -0.645}, {"measurement": "glycan array binding signal (z-score)", "setting": "[14]", "value": -0.275}, {"measurement": "glycan array binding signal (z-score)", "setting": "[15]", "value": 1.02}, {"measurement": "glycan array binding signal (z-score)", "setting": "[16]", "value": 6.63}, {"measurement": "glycan array binding signal (z-score)", "setting": "[17]", "value": -0.31}, {"measurement": "glycan array binding signal (z-score)", "setting": "[18]", "value": -0.433}, {"measurement": "glycan array binding signal (z-score)", "setting": "[19]", "value": -0.515}, {"measurement": "glycan array binding signal (z-score)", "setting": "[20]", "value": 0.511}, {"measurement": "glycan array binding signal (z-score)", "setting": "[21]", "value": 2.32}, {"measurement": "glycan array binding signal (z-score)", "setting": "[22]", "value": -0.577}, {"measurement": "glycan array binding signal (z-score)", "setting": "Neu5Ac(a2-8)Neu5Ac", "value": -0.234}, {"measurement": "glycan array binding signal (z-score)", "setting": "[23]", "value": -0.626}]}
